Compounds with a hit are over-represented: about 2.4% of the library has one in this group of screens.
APOBEC3G inh: inhibitors of human APOBEC3G DNA deaminase. Q9HC16. recombinant A3G, ssDNA deamination FAM/TAMRA fluorescence. inhibition, % at 20 µM. 330,000 compounds, 0.28% hits;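 active = inhibition of at least 40% at 20 µM, with no more than 30% in the related APOBEC3A deaminase screen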
ADAM10 inh: inhibitors of human ADAM10; AID 720582; inhibition, % at 7 µM; 370,000 compounds, 0.62% hits; recombinant ADAM10, EDANS/DABCYL FRET peptide cleavage, 3 h; O14672;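 active = inhibition above a per-campaign cutoff equal to the mean of compounds falling between control-based bounds plus 3 SD, cut at about 20% in these data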
Target sequence (O14672 214-748 limits assumed): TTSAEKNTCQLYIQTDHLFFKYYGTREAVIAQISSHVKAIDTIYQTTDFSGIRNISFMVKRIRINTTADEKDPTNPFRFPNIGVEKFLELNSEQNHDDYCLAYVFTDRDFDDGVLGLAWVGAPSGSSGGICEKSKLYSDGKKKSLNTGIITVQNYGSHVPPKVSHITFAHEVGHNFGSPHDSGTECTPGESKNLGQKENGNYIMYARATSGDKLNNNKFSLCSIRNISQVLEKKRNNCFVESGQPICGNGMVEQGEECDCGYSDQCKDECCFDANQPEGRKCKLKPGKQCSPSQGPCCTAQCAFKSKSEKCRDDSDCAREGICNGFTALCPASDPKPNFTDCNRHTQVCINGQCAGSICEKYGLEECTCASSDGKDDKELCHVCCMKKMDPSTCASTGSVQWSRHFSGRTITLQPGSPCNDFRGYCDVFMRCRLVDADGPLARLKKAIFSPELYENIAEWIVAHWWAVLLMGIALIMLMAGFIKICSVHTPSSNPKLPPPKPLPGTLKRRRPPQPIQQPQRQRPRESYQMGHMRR
ADAM17 inh: ADAM17 inhibition, QFRET primary screen; recombinant ADAM17, EDANS/DABCYL FRET peptide cleavage; inhibition, % at 6.95 µM; 370,000 compounds, 0.83% hits;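 active = inhibition above the mean of compounds lying between control limits plus 3 SD, set per campaign, cut at about 8.5% in these data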
NRP1-CendR mod: NRP-1/CendR interaction modulation; O14786; FAM-RPARPAR peptide binding to NRP-1, fluorescence polarization; inhibition, % at 25 µM; 360,000 compounds, 0.85% hits; AID 602438;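 active = inhibition or corrected inhibition above about 18%, plus a signal ratio from 0.5 to 1.5, limit read from the data, passing the limit was not always enough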
APOBEC3A inh: blocks human APOBEC3A ssDNA deamination. P31941. recombinant A3A, FAM/TAMRA ssDNA deamination fluorescence. inhibition, % at 20 µM. 330,000 compounds, 0.41% hits;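 active = at least 40% inhibition at 20 µM here, with at most 30% in a related deaminase screen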
ADAM10 counter: counter-screen for ADAM17 exosite inhibitors: inhibitors of human ADAM10; recombinant ADAM10, EDANS/DABCYL FRET peptide cleavage, 3 h; 2,900 compounds, 47% hits; inhibition, % at 6.95 µM; AID 743256; shares compounds with ADAM17 inh;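 active = mean inhibition over the triplicate runs exceeds the activity threshold set in the earlier primary screen, cut at about 20% in these data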
ADAM17 confirm: human ADAM17 inhibition, confirmation; recombinant ADAM17, EDANS/DABCYL QFRET peptide cleavage; inhibition, % at 6.95 µM; shares compounds with ADAM17 inh; 2,900 compounds, 65% hits;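 active = mean inhibition across replicates above the hit cutoff set in the primary screen, cut at about 8.5% in these data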
Of the large screens only hits and unclear results are named; the others gave an inactive call (follow-up assays come after a bar, where shown).

CC(C)(C)NC(=O)NC(=O)COC(=O)CCCc1c[nH]c2ccccc12	ADAM17 inh 11.5 | ADAM10 counter inactive | ADAM17 confirm inactive
O=c1cc(COn2nnc3ccc(C(F)(F)F)cc32)nc2sccn12	ADAM17 inh 11 (no result: APOBEC3G inh, APOBEC3A inh) | ADAM10 counter inactive | ADAM17 confirm 8.9
CC(=O)c1cccc(NC(=O)C2CCCC2)c1	ADAM17 inh 9.5 | ADAM10 counter inactive | ADAM17 confirm inactive
COc1ccc(-n2c(SCC(=O)Nc3ccc4cn[nH]c4c3)nnc2-c2ccccc2)cc1	none (no result: APOBEC3G inh, NRP1-CendR mod, APOBEC3A inh)
COc1ccc(OC)c(C2C(C(N)=O)=C(C)Nc3nc(-c4cccc(Cl)c4)nn32)c1 (centres undefined)	ADAM17 inh 9.3 | ADAM10 counter inactive | ADAM17 confirm inactive
O=C1c2ccccc2/C(=C\c2ccc(Br)nc2)N1c1ccccc1	none (no result: APOBEC3G inh, NRP1-CendR mod, APOBEC3A inh)
C=CCO[C@H]1CN(C(=O)OC)[C@@H]2C[C@H]1Oc1ccccc12	none (no result: APOBEC3G inh, NRP1-CendR mod, APOBEC3A inh)
CC1=NN(c2ccccc2)C(=O)/C1=C/c1cccs1	ADAM17 inh 10.3 | ADAM10 counter inactive | ADAM17 confirm inactive
C=CCCC(=O)N1CCC(C(=O)NCC2COc3ccccc3O2)CC1 (centres undefined)	none (no result: APOBEC3G inh, NRP1-CendR mod, APOBEC3A inh)
Clc1ccc(OCCOCCOc2cccc3cccnc23)c(Br)c1	ADAM17 inh 8.9 | ADAM10 counter inactive | ADAM17 confirm 12.5
CC1CC(C)CN(S(=O)(=O)c2ccc(NC(=O)CN3C(=O)NC(C)(c4ccccc4)C3=O)cc2)C1 (centres undefined)	ADAM17 inh 10.0 | ADAM10 counter 20.9 | ADAM17 confirm 11.8
COc1ccc(N2C(=O)CSC23C(=O)N2CCCc4cccc3c42)cc1 (centres undefined)	none
CN1CCN(S(=O)(=O)c2cccc(C(=O)NCCOc3ccccc3)c2)CC1	none
Cc1cc(OCC(=O)OCC(=O)NCc2ccc3c(c2)OCO3)ccc1Cl	ADAM17 inh 11 | ADAM10 counter inactive | ADAM17 confirm 9.1
COc1cccc(Cn2cc(COC(=O)N(C)Cc3ccccc3)nn2)c1	none (no result: APOBEC3G inh, NRP1-CendR mod, APOBEC3A inh)
O=C(COC(=O)c1ccc(S(=O)(=O)N2CCCC2)cc1)Nc1ccccc1	none
CCSc1nc(-c2ccco2)ccc1C#N	ADAM17 inh 13.7 | ADAM10 counter inactive | ADAM17 confirm inactive
OC(c1ccccc1)(c1ccccc1)C1CCN(CCCOc2cccc(C(F)(F)F)c2)CC1	ADAM17 inh 9.9 (no result: APOBEC3G inh, NRP1-CendR mod, APOBEC3A inh) | ADAM10 counter 26.6 | ADAM17 confirm 19.1
CC(C)(C)S(=O)(=O)N1C[C@@H]2CC(=O)C(CCO)=C2[C@H]1CCO	none (no result: APOBEC3G inh, NRP1-CendR mod, APOBEC3A inh)
CN(C)c1ccc(-c2csc(C(C)(O)c3ccc(F)c(F)c3)n2)cc1 (centres undefined)	ADAM17 inh 13.2 (no result: APOBEC3G inh, APOBEC3A inh) | ADAM10 counter inactive | ADAM17 confirm inactive
CCCCCCSC1=C(C#N)C(=O)NC2(CCCCC2)S1	ADAM17 inh 9.0 | ADAM10 counter inactive | ADAM17 confirm 9.0
O=C(NCCCn1ccnc1)c1ccc(S(=O)(=O)N2CCOCC2)cc1	none
COc1ccc(NC(=O)Nc2ccc3c(c2)CC(=O)N([C@H](C)CO)C[C@H](C)[C@H](CN(C)Cc2ccc(C(=O)O)cc2)O3)cc1	ADAM17 inh 9.0 | ADAM10 counter inactive | ADAM17 confirm inactive
C[C@@H]1CCCCO[C@@H](CN(C)Cc2ccc(Cl)c(Cl)c2)[C@@H](C)CN([C@H](C)CO)C(=O)c2cc(NC(=O)CCC(F)(F)F)ccc2O1	ADAM17 inh 9.2 (no result: APOBEC3G inh, APOBEC3A inh) | ADAM10 counter 43 | ADAM17 confirm 22

Assay outcomes: PubChem BioAssay, several laboratories
